Rows were chosen to be rich in hits. Some 6.9% of all compounds tested hit in one or more screens of this group.
M1 agonist: activates the M1 muscarinic receptor. CHO-M1 cells, Fluo-4 calcium fluorescence, agonist mode; hits give high values. hit rate 3% among 64,000. B-score at 10 µM;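 active = fluorescence rise, raw or as B-score row- and column-corrected plate score, outside the 99.7% band of its plate's samples, either direction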
FXIIa inh mix: factor XIIa (human) inhibition, mixture screen; P00748; purified FXIIa, fluorogenic substrate, pooled mixtures; inhibition, % at 5 µM; hit rate 0.2% among 62,000; AID 684;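 also: 0% = enzyme without compound and 100% = no enzyme blank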
Her2 expr inh: Her2 kinase expression inhibition; P04626; SKBR-3 HER2 protein level, AlphaScreen, 18-24 h; hits give low values; HER2 level % of control, % at 10 µM; hit rate 0.69% among 65,000; AID 645;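 active = HER2 level under 5% of the carrier-only control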;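 also: 100% = DMSO carrier and 0% = 500 nM PU-H71 HSP90 inhibitor; lower value means stronger loss of Her2 protein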
M1 antag: M1 muscarinic receptor (rat) antagonism | P08482 | CHO-M1 cells, Fluo-4 calcium, ACh EC80 antagonist mode; hits give low values | B-score at 10 µM | hit rate 3.4% among 64,000;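 active = calcium fluorescence response, raw or row-and-column corrected B-score, differing from the plate sample mean either way at a set confidence level, mostly lower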
JNK3 blocker: JNK3 (human) kinase inhibition. P53779. purified JNK3 kinase activity, HTS. inhibition, % at 8 µM. hit rate 0.61% among 60,000. AID 746; in the data active = inhibition above about 17%;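 also: 0% = DMSO and 100% = reference inhibitor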
FXIa mix inh: factor XIa (human) inhibition, mixture screen. P03951. hit rate 0.19% among 62,000. inhibition, % at 5 µM. purified FXIa, fluorogenic substrate, pooled mixtures;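 also: each value is inhibition by a whole ten-compound pool holding the compound; 0% = enzyme with no mixture and 100% = wells lacking enzyme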
Target sequence (P03951 19-387 limits assumed): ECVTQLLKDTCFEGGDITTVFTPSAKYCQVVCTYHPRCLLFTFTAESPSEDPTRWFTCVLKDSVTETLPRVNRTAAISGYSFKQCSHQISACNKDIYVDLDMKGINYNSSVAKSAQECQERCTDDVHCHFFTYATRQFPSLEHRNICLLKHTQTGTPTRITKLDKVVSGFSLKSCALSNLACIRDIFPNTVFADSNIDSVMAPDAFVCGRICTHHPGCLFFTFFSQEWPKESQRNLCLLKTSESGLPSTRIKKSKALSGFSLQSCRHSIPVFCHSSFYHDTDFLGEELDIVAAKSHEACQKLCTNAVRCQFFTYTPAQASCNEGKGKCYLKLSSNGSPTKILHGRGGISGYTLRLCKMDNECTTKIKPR
Target sequence (P03951 388-625 limits assumed): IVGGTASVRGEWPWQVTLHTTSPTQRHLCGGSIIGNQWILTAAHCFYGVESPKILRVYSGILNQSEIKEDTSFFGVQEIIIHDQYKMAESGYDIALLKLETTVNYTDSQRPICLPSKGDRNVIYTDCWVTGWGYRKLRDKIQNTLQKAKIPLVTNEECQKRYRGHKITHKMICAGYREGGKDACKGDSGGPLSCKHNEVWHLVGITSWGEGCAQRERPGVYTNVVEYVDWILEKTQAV
* = called active by the depositor. Rule as the data show it, unless noted: active = inhibition above about 20% (passing the limit was not always enough); inactive = the rest.

CC(=NCc1cccnc1)C1=C(O)c2ccccc2C1=O was read as M1 agonist -0.0713, FXIIa inh mix 2.7, Her2 expr inh 100.1, M1 antag -0.258, JNK3 blocker 37.0* and FXIa mix inh 10.9.
`CCCn1nnc(NC(=O)c2cc(Br)cc(Br)c2OC)n1` gave M1 agonist 0.824, Her2 expr inh 83.2, M1 antag -0.212 and JNK3 blocker 1.2.
For Cc1cc(NC(=O)CCCS(=O)(=O)c2nc(-c3cccs3)cc(C(F)(F)F)n2)no1 the results were M1 agonist 0.905, FXIIa inh mix 3.7, Her2 expr inh -16.0*, M1 antag -0.0497, JNK3 blocker 1.9 and FXIa mix inh 7.3.
Screening COCCN1Cc2cccc(C(=O)NCc3ccccn3)c2C1=O returned M1 agonist 0.117, FXIIa inh mix -1.0, Her2 expr inh 114.4, M1 antag 0.0378, JNK3 blocker -0.1 and FXIa mix inh 3.9.
Screening O=C(Oc1ccccc1)c1c(Cl)cccc1P(=O)(O)O returned M1 agonist -0.757, Her2 expr inh 97.6, M1 antag -0.732 and JNK3 blocker 6.5.
For CCC(=O)n1nc(NCc2ccccc2OC)nc1NCc1ccccc1OC the results were M1 agonist 0.705, FXIIa inh mix 10.0, Her2 expr inh 78.6, M1 antag -1.18, JNK3 blocker 6.2 and FXIa mix inh 1.1.
Screening Cn1c(=O)[nH]c(=O)c2c1ncn2CCN1CCOCC1 returned M1 agonist -0.446, FXIIa inh mix 4.6, Her2 expr inh 109.1, M1 antag 0.461, JNK3 blocker -4.4 and FXIa mix inh 3.5.
`CCOc1cc(C2C(C(=O)OCC(C)C)=C(C)N=C3SCCC(=O)N32)ccc1OC(C)=O` (stereo not given) gave M1 agonist -0.43, FXIIa inh mix 1.6, Her2 expr inh 97.7, M1 antag 0.752, JNK3 blocker -3.6 and FXIa mix inh 15.6.
`O=C(NCC(c1cccs1)N1CCOCC1)c1ccc(Cl)s1` (stereo not given) gave M1 agonist 0.0142, FXIIa inh mix -17.4, Her2 expr inh 60.5, M1 antag 0.0181, JNK3 blocker -6.6 and FXIa mix inh 5.8.
`Cc1c(C#N)c(N=CN(C)C)c(C(=O)c2ccccc2)n1-c1ccccc1` gave M1 agonist 0.4, FXIIa inh mix 1.4, Her2 expr inh 111.7, M1 antag -0.595, JNK3 blocker 2.4 and FXIa mix inh 6.9.
For CCN(CC)C(=O)C1CCCN(Cc2ccc(N(C)C)cc2)C1 (stereo not given) the results were M1 agonist -0.365, FXIIa inh mix 5.1, Her2 expr inh 120.8, M1 antag 0.11, JNK3 blocker 10.2 and FXIa mix inh 3.8.
For CSc1cccc(NC(=O)CN(c2cc(C)ccc2C)S(C)(=O)=O)c1 the results were M1 agonist -0.462, FXIIa inh mix -17.6, Her2 expr inh 101.1, M1 antag 1.24*, JNK3 blocker -4.8 and FXIa mix inh -4.7.
Screening C=CCn1cnc2c(c1=O)c1nc3ccccc3nc1n2-c1ccccc1 returned M1 agonist 0.0204, FXIIa inh mix 7.1, Her2 expr inh 78.2, M1 antag -13.7*, JNK3 blocker -3.3 and FXIa mix inh -3.4.
CC(C)=CCSc1nnc([C@@H](NC(=O)OC(C)(C)C)C(C)C)o1 was read as M1 agonist -0.196, FXIIa inh mix 1.8, Her2 expr inh 93.8, M1 antag -0.769, JNK3 blocker -1.6 and FXIa mix inh 1.4.
`COC(=O)c1ccc(CSc2ccc3nnc(-c4ccccn4)n3n2)o1` gave M1 agonist 0.3, FXIIa inh mix 8.7, Her2 expr inh 77.9, M1 antag 0.51, JNK3 blocker 2.4 and FXIa mix inh 2.7.
For Cc1ccc(CS(=O)(=O)CCC(=O)NCCCN2CCCC2=O)cc1 the results were M1 agonist 0.137, FXIIa inh mix 21.8*, Her2 expr inh 75.4, M1 antag 0.846, JNK3 blocker -1.1 and FXIa mix inh 7.1.
For C/C(NC1CCCC1)=C(/C#N)C(N)=O the results were M1 agonist 0.155, FXIIa inh mix 6.5, Her2 expr inh 79.6, M1 antag -1.24, JNK3 blocker 31.9* and FXIa mix inh 4.2.
Screening CCCn1c(=O)c(C(=O)Nc2c(C)n(C)n(-c3ccccc3)c2=O)c(O)c2ccccc21 returned M1 agonist -0.0127, FXIIa inh mix 2.5, Her2 expr inh 86.9, M1 antag -11.2*, JNK3 blocker -2.8 and FXIa mix inh 0.6.
COc1ccc(C2C(C(=O)NCc3ccco3)CCC(=O)N2c2ccc(OC)cc2)cc1 (stereo not given) was read as M1 agonist -0.337, FXIIa inh mix 3.9, Her2 expr inh 79.5, M1 antag 0.583, JNK3 blocker 17.3* and FXIa mix inh 5.5.
O=C(CSc1oc(-c2ccco2)nc1S(=O)(=O)c1ccc(Cl)cc1)NCC1CCCO1 (stereo not given) was read as M1 agonist 0.0182, Her2 expr inh 97.5 and M1 antag 0.0372.
Screening COc1ccc(N(CC(=O)NCc2cccs2)S(=O)(=O)c2cccnc2)cc1 returned M1 agonist -0.455, FXIIa inh mix 7.7, Her2 expr inh 109.0, M1 antag 2.19, JNK3 blocker -1.6 and FXIa mix inh -0.3.
Screening Cc1nnc2sc(-c3ccncc3)nn12 returned M1 agonist 0.227, FXIIa inh mix 4.8, Her2 expr inh 76.9, M1 antag -1.36, JNK3 blocker 6.5 and FXIa mix inh -0.8.
For O=C(CN1CCc2ccccc2C1)c1cccs1 the results were M1 agonist -0.0265, FXIIa inh mix 2.5, Her2 expr inh 68.7, M1 antag 0.644, JNK3 blocker 2.5 and FXIa mix inh -0.4.
`Cc1ccc(C(=O)OCc2cc3ccccc3[nH]c2=O)cc1` gave M1 agonist 0.084, FXIIa inh mix 6.2, Her2 expr inh 117.1, M1 antag 0.285, JNK3 blocker 28.3* and FXIa mix inh 5.8.
Screening COc1ccc(S(=O)(=O)N2CCCC(C(=O)O)C2)cc1Cl (stereo not given) returned M1 agonist -1.85, FXIIa inh mix 1.6, Her2 expr inh 91.6, M1 antag -0.669, JNK3 blocker -7.8 and FXIa mix inh -0.6.
`CC12CCC(C(=O)NCC3CCCO3)(OC1=O)C2(C)C` (stereo not given) gave M1 agonist 0.0381, FXIIa inh mix 4.3, Her2 expr inh 97.2, M1 antag 1.5, JNK3 blocker -1.2 and FXIa mix inh 42.4*.
Screening O=C(NCC1CCCO1)c1nnc(Cc2ccc(F)cc2)o1 (stereo not given) returned M1 agonist 0.726, FXIIa inh mix 8.9, Her2 expr inh 103.6, M1 antag 0.421, JNK3 blocker -0.8 and FXIa mix inh 6.3.
Screening CCCCCn1c2nc3ccccc3nc2c2c(=O)n(CC3CCCO3)c(C)nc21 (stereo not given) returned M1 agonist -0.838, FXIIa inh mix 13.7, Her2 expr inh 100.0, M1 antag 0.638, JNK3 blocker -0.5 and FXIa mix inh 9.3.

Assay outcomes: PubChem BioAssay, several laboratories
